# In the supplement of paper PMC10646978:
# ± gives the standard deviation.
# Legend:
# Conditions in all cases: modulator concentration 10 µM
# [1] = system: RAW-Dual (murine macrophage reporter line); assay: NF-kB reporter (SEAP) activity fold change vs agonist alone; higher = enhanced NF-kB activity
# Method in brief: (§1)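 RAW-Dual murine macrophage reporter cells were plated at 50 000 per well in 384-well plates, pin-transferred compound to 10 μM final, and pre-incubated for 1 hour at 37 °C before a PRR agonist was added and the cells incubated overnight. NF-κB activity was read from supernatant SEAP with QUANTI-Blue at 620 nm absorbance, and IRF activity from Lucia luciferase with QUANTI-Luc by luminescence. Each signal was expressed as fold change by dividing by the mean agonist-only control on the same plate. Two replicate plates were averaged, with errors obtained by propagation.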
# [2] = system: RAW-Dual (murine macrophage reporter line); assay: IRF reporter (Lucia luciferase) activity fold change vs agonist alone; higher = enhanced IRF activity
# Method in brief: as §1
# [3] = system: RAW-Dual (murine macrophage reporter line); assay: viability score (confluency relative to resting cells, overnight) (fraction); higher = more viable, active = viable (0.7 or more)
# Method in brief: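 Compound was added at a final 10 μM to RAW-Dual macrophages in 384-well plates and left overnight. Confluency was imaged with IncuCyte, and two masks were generated in IncuCyte software over all imaged wells. Each viability score is confluency relative to resting cells, and a compound met the cutoff only when both masks were above 70% of resting cells.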
# [4] = agonist: CpG ODN 1826 0.5 ug/mL
SMILES,"NF-kB reporter [1, 4]",NF-kB reporter ([1]; agonist: LPS 0.1 ug/mL),NF-kB reporter ([1]; agonist: MPLA […]),IRF reporter ([2]; agonist: 3'3'-cGAMP 10 ug/mL),IRF reporter ([2]; agonist: LPS 0.1 ug/mL),IRF reporter ([2]; agonist: MPLA […]),viability score [3]
Cc1ccc(Nc2cc(N3CCCCC3)c(N)c3c2C(=O)c2ccccc2C3=O)cc1,1.26 ± 0.23,1.09 ± 0.067,0.964 ± 0.12,1 ± 0.057,1.56 ± 0.21,1.12 ± 0.12,0.996 (active)
COc1cc2ncnc(Nc3ccc(F)c(Cl)c3)c2cc1OCCCN1CCOCC1.Cl,0.0798 ± 0.019,0.978 ± 0.06,1.08 ± 0.1,0.193 ± 0.015,0.835 ± 0.1,1.16 ± 0.11,0.592 (inactive)
O=C(Nc1cc2c(cc1Cl)OCCO2)c1cc(Cl)ccc1O,0.882 ± 0.068,0.902 ± 0.077,0.969 ± 0.092,1.08 ± 0.034,1.26 ± 0.16,1.45 ± 0.23,1.01 (active)
Clc1ccc(-c2nc(-c3ccc(I)cc3)[nH]c2-c2ccc(Cl)cc2)cc1,0.641 ± 0.049,0.91 ± 0.1,0.985 ± 0.1,0.929 ± 0.082,1.19 ± 0.24,1.27 ± 0.3,1.02 (active)
CCOP(C)(=O)C(c1ccccc1)N(C)S(C)(=O)=O (stereo not given),1.01 ± 0.089,1.04 ± 0.058,1.03 ± 0.062,1.03 ± 0.046,1.66 ± 0.19,1.22 ± 0.17,1.01 (active)
O=C(O)CSc1nnc(Br)n1-c1ccc(C2CC2)c2ccccc12,1.08 ± 0.15,0.924 ± 0.32,0.899 ± 0.05,0.624 ± 0.15,1.35 ± 0.31,1.28 ± 0.1,1 (active)
Cl.N=c1ccn2c(n1)OC1C(O)C(CO)OC12 (stereo not given),1.41 ± 0.38,1.17 ± 0.17,1.16 ± 0.073,0.696 ± 0.026,1.15 ± 0.18,0.959 ± 0.091,0.733 (active)
Fc1ccc(Nc2nc(NN=Cc3ccccc3Cl)nc(N3CCCCC3)n2)cc1,1.02 ± 0.17,1.26 ± 0.13,1.4 ± 0.31,0.992 ± 0.071,1.1 ± 0.19,1.48 ± 0.24,0.961 (active)
CC(C)C(C(=O)Nc1ccc(F)cc1)N1C(=O)c2ccccc2C1=O (stereo not given),0.911 ± 0.079,1.06 ± 0.086,0.935 ± 0.077,0.957 ± 0.033,1.09 ± 0.15,0.943 ± 0.058,1.02 (active)
CCCN1CCC(NCCc2cccc(Cl)c2)CC1,0.11 ± 0.018,0.9 ± 0.14,1.18 ± 0.091,0.704 ± 0.045,1.13 ± 0.18,1.13 ± 0.17,1 (active)
C=CCN1C(=O)C(C)(C)COc2cc(NC(=O)c3ccc(Br)o3)ccc21,1.25 ± 0.11,0.93 ± 0.21,1.07 ± 0.037,0.53 ± 0.046,0.933 ± 0.096,0.982 ± 0.24,0.994 (active)
O=C(O)c1cc(S(=O)(=O)N2CCCCC2)c(Cl)cc1Cl,0.937 ± 0.082,1.04 ± 0.087,0.965 ± 0.12,0.912 ± 0.11,1.18 ± 0.11,1.06 ± 0.28,1.01 (active)
O=C(CCC1CCCC1)Nc1cccc(Cl)c1,0.771 ± 0.061,0.906 ± 0.1,1.15 ± 0.1,0.943 ± 0.046,1.63 ± 0.11,1.87 ± 0.16,1 (active)
COCC(=O)N1CCC2(CC1)NC(=O)N(Cc1ccc(Cl)cc1)C2=O,0.764 ± 0.18,1.05 ± 0.075,1.05 ± 0.091,0.995 ± 0.05,1.02 ± 0.12,1.15 ± 0.28,1 (active)
Cc1ccc(NC(=O)CN2C(=O)c3ccccc3C2=O)c(C(=O)O)c1,0.789 ± 0.077,0.894 ± 0.057,1.05 ± 0.091,0.982 ± 0.049,1.32 ± 0.098,1.5 ± 0.18,1.02 (active)
CCOC(=O)C1=C(CC)OC(N)=C(C#N)C1c1cccc(Oc2ccc(Cl)cc2)c1 (stereo not given),0.746 ± 0.058,0.662 ± 0.05,0.769 ± 0.073,0.281 ± 0.0095,1.13 ± 0.18,1.12 ± 0.2,0.972 (active)
COc1cccc(-c2cc(C(=O)N3CCC(Oc4cc(C)n(C)c(=O)c4)CC3)n(C)n2)c1,1.01 ± 0.11,0.994 ± 0.1,0.983 ± 0.06,0.991 ± 0.059,0.964 ± 0.066,0.938 ± 0.085,1 (active)
CCC(C)(C)C(=O)O[C@H]1C[C@@H](C)C=C2C=C[C@H](C)[C@H](CC[C@@H]3C[C@@H](O)CC(=O)O3)[C@H]21,2.33 ± 0.12,1.54 ± 0.13,1.82 ± 0.084,0.599 ± 0.061,0.747 ± 0.062,0.639 ± 0.17,0.219 (inactive)

SMILES,"NF-kB reporter [1, 4]",NF-kB reporter ([1]; agonist: LPS 0.1 ug/mL),NF-kB reporter ([1]; agonist: MPLA […]),IRF reporter ([2]; agonist: 3'3'-cGAMP 10 ug/mL),IRF reporter ([2]; agonist: LPS 0.1 ug/mL),IRF reporter ([2]; agonist: MPLA […]),viability score [3]
COc1ccccc1C1C(C(C)=O)=C(O)C(=O)N1CCN(C)C (stereo not given),0.967 ± 0.054,1.07 ± 0.072,0.947 ± 0.057,0.958 ± 0.032,1.48 ± 0.24,1.25 ± 0.12,0.988 (active)
CCOC(=O)C1C(=O)NC(SCC(N)=O)=C(C#N)C1c1ccccc1OCC (stereo not given),0.936 ± 0.052,0.994 ± 0.063,0.926 ± 0.07,1 ± 0.072,1.25 ± 0.083,1.03 ± 0.098,1 (active)
Cc1c(F)cc(C(=O)NC2CC2)cc1-c1ccc(C(=O)NCC(C)(C)C)cn1,0.825 ± 0.21,0.994 ± 0.05,1.01 ± 0.071,1.1 ± 0.043,0.808 ± 0.18,0.932 ± 0.088,1 (active)
CCOc1ccc(-c2cccc(NC(=O)c3c(F)cccc3F)c2)nn1,0.969 ± 0.043,1.06 ± 0.088,1.13 ± 0.061,0.861 ± 0.053,1.11 ± 0.21,1.23 ± 0.46,0.982 (active)
Clc1ccc(-c2nc(N3CCCCC3)nc3ccccc23)cc1,0.444 ± 0.033,0.975 ± 0.051,1.09 ± 0.041,0.839 ± 0.047,0.953 ± 0.073,1.39 ± 0.12,0.993 (active)
O=C(NCCCO)C(=O)Nc1ccccc1F,0.815 ± 0.07,0.894 ± 0.045,1 ± 0.099,0.968 ± 0.062,1.39 ± 0.08,1.46 ± 0.14,1 (active)
CC(C(=O)N1CCN(S(=O)(=O)C2CC2)CC1)n1nc2c(cc1=O)CCC2 (stereo not given),0.928 ± 0.086,1.06 ± 0.095,0.934 ± 0.082,0.977 ± 0.091,0.964 ± 0.1,0.904 ± 0.19,1.01 (active)
Cc1cc(OCc2nc(-c3ccc(Cl)cc3Cl)no2)ccc1Br,1.03 ± 0.17,0.988 ± 0.12,1.63 ± 0.8,0.984 ± 0.039,1.15 ± 0.13,1.15 ± 0.21,1.01 (active)
COc1cc(NC(=O)COc2ccc(C(C)C)c(C)c2)c(OC)cc1Cl,0.818 ± 0.038,1.04 ± 0.1,1.71 ± 0.75,1.01 ± 0.047,1.25 ± 0.19,1.28 ± 0.39,0.96 (active)
CC1(C)NC(=O)N(c2ccc([N+](=O)[O-])c(C(F)(F)F)c2)C1=O,1.26 ± 0.41,1.11 ± 0.23,0.897 ± 0.052,0.868 ± 0.035,1.17 ± 0.21,1.25 ± 0.2,0.968 (active)
N#CCCC1(CCC#N)S(=O)(=O)CC(c2ccc(Cl)cc2)CS1(=O)=O,0.67 ± 0.04,0.909 ± 0.056,0.623 ± 0.05,0.915 ± 0.031,1.26 ± 0.087,1.04 ± 0.091,0.97 (active)
C=C(Br)Cn1c(COc2ccccc2)nc2ccccc21,0.562 ± 0.098,1.06 ± 0.12,1.05 ± 0.084,1.12 ± 0.036,1.19 ± 0.28,1.19 ± 0.15,0.991 (active)
O=C(O)CCn1c2c(c3ccccc31)C[C@H](NS(=O)(=O)c1ccc(F)cc1)CC2,1.13 ± 0.27,0.94 ± 0.061,0.947 ± 0.06,0.879 ± 0.072,1.2 ± 0.29,1.1 ± 0.12,1 (active)
CN(C)CC#CCNC(=O)Nc1ccc(C(F)(F)F)cc1,0.935 ± 0.33,0.899 ± 0.045,0.874 ± 0.058,0.425 ± 0.016,1.06 ± 0.22,1.22 ± 0.13,1 (active)
O=c1[nH]c(=O)n([C@H]2C[C@H](O)[C@@H](CO)O2)cc1F,1.65 ± 0.14,1.02 ± 0.12,1.11 ± 0.028,0.75 ± 0.042,0.923 ± 0.083,0.863 ± 0.067,0.669 (inactive)
Cc1cc(OCC(=O)NC2CC(C)(C)NC(C)(C)C2)ccc1Br,0.843 ± 0.1,1.03 ± 0.079,1.05 ± 0.043,0.952 ± 0.041,1.1 ± 0.079,1.55 ± 0.19,0.976 (active)
CCOC(=O)N1CCN(C(=O)CSc2ccc(-c3ccccc3)nn2)CC1,1.15 ± 0.086,1.05 ± 0.055,1.09 ± 0.06,0.931 ± 0.051,0.96 ± 0.1,0.906 ± 0.073,0.993 (active)
